Where a name gives a salt, the structure may show the parent alone. ± gives the uncertainty stated by the source.
Test system: NCC-PMP1-C1
Assay: cell viability relative to DMSO control; higher = less growth inhibition
Conditions: 10 µM; 72 h
Procedure: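 NCC-PMP1-C1 pseudomyxoma peritonei cells were seeded in 384-well plates coated with Matrigel and MEF (1e4 cells). Viability was read after 72 h by CCK-8 and expressed as % of the DMSO control, mean ± SD of duplicates.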

Compound	cell viability [%]
CNC(=O)c1ccc(N2C(=S)N(c3ccc(C#N)c(C(F)(F)F)c3)C(=O)C2(C)C)cc1F [Enzalutamide (MDV3100)]	99.7 ± 15
CN1c2cc(O)c(N=NC(N)=O)cc2CC1S(=O)(=O)O (stereo unspecified) [Carbazochrome sodium sulfonate (AC-17)]	90.4 ± 9.1
COc1ccc(/C=C/C(=O)Nc2ccccc2C(=O)O)cc1OC [Tranilast]	111 ± 20
COc1cccc2c1C(=O)c1c(O)c3c(c(O)c1C2=O)C[C@@](O)(C(C)=O)C[C@@H]3O[C@H]1C[C@H](N)[C@H](O)[C@H](C)O1 [Daunorubicin HCl]	-1.33 ± 0.2
Cc1c2oc3c(C)ccc(C(=O)N[C@@H]4C(=O)N[C@H](C(C)C)C(=O)N5CCC[C@H]5C(=O)N(C)CC(=O)N(C)[C@@H](C(C)C)C(=O)O[C@@H]4C)c3nc-2c(C(=O)N[C@@H]2C(=O)N[C@H](C(C)C)C(=O)N3CCC[C@H]3C(=O)N(C)CC(=O)N(C)[C@@H](C(C)C)C(=O)O[C@@H]2C)c(N)c1=O [Actinomycin D]	8.77 ± 0.95
C/C(=C\c1csc(C)n1)[C@@H]1C[C@@H]2O[C@]2(C)CCC[C@H](C)[C@H](O)[C@@H](C)C(=O)C(C)(C)[C@@H](O)CC(=O)N1	73.7 ± 4.9
N#CC1(c2ccc(NC(=O)c3cccnc3NCc3ccncc3)cc2)CCCC1 [Apatinib]	77.6 ± 9.1
Cc1ccc(F)c(NC(=O)Nc2ccc(-c3cccc4[nH]nc(N)c34)cc2)c1 [Linifanib (ABT-869)]	45.2 ± 6.3
CN(C)C/C=C/C(=O)Nc1cc2c(Nc3ccc(F)c(Cl)c3)ncnc2cc1O[C@H]1CCOC1 [Afatinib (BIBW2992)]	12.4 ± 2.3
CS(=O)(=O)CCNCc1ccc(-c2ccc3ncnc(Nc4ccc(OCc5cccc(F)c5)c(Cl)c4)c3c2)o1 [Lapatinib]	50.4 ± 2.3
CC[C@H](Nc1ncnc2[nH]cnc12)c1nc2cccc(F)c2c(=O)n1-c1ccccc1 [CAL-101 (Idelalisib, GS-1101)]	73.5 ± 9.8
FC(F)(F)c1ccc(CNc2ccc(Cc3c[nH]c4ncc(Cl)cc34)cn2)cn1 [Pexidartinib (PLX3397)]	63.2 ± 6
CN(C)c1nc(N(C)C)nc(N(C)C)n1 [Altretamine]	113 ± 7.4
COc1ccc2c(c1OC)C(=O)O[C@@H]2[C@H]1c2c(cc3c(c2OC)OCO3)CCN1C [Noscapine HCl]	90.5 ± 4.2
CN(C)C/C=C/C(=O)Nc1cc2c(Nc3ccc(F)c(Cl)c3)ncnc2cc1O[C@H]1CCOC1 [Afatinib (BIBW2992) Dimaleate]	29.3 ± 2.4
S=C(NCc1ccc2c(c1)OCO2)N1CCN(c2ncnc3c2oc2ccccc23)CC1 [Amuvatinib (MP-470)]	176.1 ± 0.89
Fc1ccc(C(c2ccc(F)cc2)N2CCN(C/C=C/c3ccccc3)CC2)cc1 [Flunarizine 2HCl]	99.6 ± 22
CC[C@@]1(O)C(=O)OCc2c1cc1n(c2=O)Cc2cc3c(CN(C)C)c(O)ccc3nc2-1 [Topotecan HCl]	55.8 ± 2.9

Compound	cell viability [%]
COc1cc2/c(=N/c3ccc(Br)cc3F)nc[nH]c2cc1OCC1CCN(C)CC1 [Vandetanib (ZD6474)]	54.7 ± 4.9
Nc1ncn([C@@H]2O[C@H](CO)[C@@H](O)[C@H]2O)c(=O)n1 [Azacitidine]	83.3 ± 6.9
Cc1cn(-c2cc(NC(=O)c3ccc(C)c(Nc4nccc(-c5cccnc5)n4)c3)cc(C(F)(F)F)c2)cn1 [Nilotinib (AMN-107)]	70.1 ± 16
CS(=O)(=O)OCCCCOS(C)(=O)=O [Busulfan]	121 ± 7.5
Nc1nc(Cl)nc2c1ncn2[C@@H]1O[C@H](CO)[C@@H](O)[C@@H]1F [Clofarabine]	112 ± 5.7
C=CC[C@@H]1/C=C(\C)C[C@H](C)C[C@H](OC)[C@H]2O[C@@](O)(C(=O)C(=O)N3CCCC[C@H]3C(=O)O[C@H](/C(C)=C/[C@@H]3CC[C@@H](O)[C@H](OC)C3)[C@H](C)[C@@H](O)CC1=O)[C@H](C)C[C@@H]2OC [Tacrolimus (FK506)]	2.67 ± 1
CCOC(=O)[C@H](CCc1ccccc1)N[C@H]1CS[C@H](c2cccs2)CN(CC(=O)O)C1=O [Temocapril HCl]	84.76 ± 0.83
C=CC(=O)N1CCC(Oc2cc3c(Nc4ccc(Cl)c(Cl)c4F)ncnc3cc2OC)CC1 [Poziotinib (HM781-36B)]	76.9 ± 8.5
Nc1nc2[nH]cnc2c(=S)[nH]1 [Thioguanine]	88.9 ± 9.4
CNC(=O)c1ccccc1Sc1ccc2c(/C=C/c3ccccn3)n[nH]c2c1 [Axitinib]	61.27 ± 0.13
CC(C)C(=O)Nc1ccc([N+](=O)[O-])c(C(F)(F)F)c1 [Flutamide]	74 ± 38
CO[C@H]1O[C@@H]2O[C@@]3(C)CC[C@H]4[C@H](C)CC[C@@H]([C@H]1C)[C@@]24OO3 [Artemether]	105 ± 6.2
C=CC(=O)Nc1cc(Nc2nccc(-c3cn(C)c4ccccc34)n2)c(OC)cc1N(C)CCN(C)C [Osimertinib (AZD9291)]	4.44 ± 0.89
CC(C)(OCc1nn(Cc2ccccc2)c2ccccc12)C(=O)O [Bindarit]	104 ± 7.1
COc1cc2c(Oc3ccc4[nH]c(C)cc4c3F)ncnc2cc1OCCCN1CCCC1 [Cediranib (AZD2171)]	22.4 ± 14
O=C(O)C1=CO[C@@H](O[C@@H]2O[C@H](CO)[C@@H](O)[C@H](O)[C@H]2O)[C@@H]2C(CO)=CC[C@H]12 [Geniposidic acid]	97.1 ± 2.2
COc1cc2ncnc(Nc3ccc(F)c(Cl)c3)c2cc1OCCCN1CCOCC1 [Gefitinib(ZD1839)]	85.16 ± 0.73
O=c1[nH]c(=O)n(C2CCCO2)cc1F (stereo unspecified)	108 ± 3.1

— the supplement of paper PMC8877412
